Pf growth 96h = P. falciparum growth inhibition at 96 hours; 320,000 tested, 6.9% active; P. falciparum luciferase reporter growth, 96 h; Potency, µM (top dose mostly 28.7 µM), for the others: at the top dose activity change, negative = inhibition, actives largely listed as inhibitors; further: potency means the concentration at half of the fitted maximal effect; on the % scale 0 is the no-effect control and ±100 the full control effect
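Plates of compound plus infected erythrocytes (2% hematocrit, 0.05% parasitemia final) incubate 96 hours, 37 C, 5% CO2. Detection reagent added; reduced luminescence from the parasites' luciferase reporter flags inhibition.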
Shiga inhibitor = inhibitors of Shiga toxin in Vero cells; Vero cells, Shiga toxin protein synthesis inhibition reporter; inhibition, % at 38.7 µM; 290,000 tested, 9.2% active; in the data active means inhibition mostly above about 28%, no sharp cut-off; inactive means mostly below about 43%; further: 0% is about no effect
Pf growth 48h = P. falciparum growth inhibition at 48 hours (one generation) | P. falciparum luciferase growth in erythrocytes, 48 h | Potency, µM (series often up to 28.7 µM), for inactives: top-dose activity change, negative = inhibition, hits mostly inhibitors | 310,000 tested, 5.9% active | AID 504832; further: potency means the concentration at half of the fitted maximal effect; on the % scale 0 is the no-effect control and ±100 the full control effect
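Parasite viability was followed by luminescence of a genomically integrated firefly luciferase. Cultures held 0.1% parasitemia at 2% hematocrit (final), incubated under 5% CO2 at 37 C.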
AMA1 RON2 block = inhibitors of Plasmodium falciparum AMA1-RON2 interaction; AID 720542; AlphaScreen AMA1-biotinylated RON2 peptide binding; Potency, µM (top dose mostly 58.2 µM), without a hit: at the top dose activity change, negative = inhibition, most hits filed as inhibitors; 360,000 tested, 0.2% active;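 further: potency means the concentration at half of the fitted maximal effect; 0% = vehicle wells and -100% = peptide control; nearly all actives have a fitted effect of over 45% in size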
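AMA1 (3D7) with his tag at 25 nM final met compounds first, then biotinylated RON2 peptide at 25 nM; detection used donor plus acceptor beads, 10 µg/mL apiece, read by AlphaScreen after 30 min at room temperature.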
HCV inh = blocks hepatitis C virus. Huh7.5.1 HCVcc-Cre infection, luciferase reporter, 44 h. 340,000 tested, 3.4% active. Potency, µM (highest dose often 41.8 µM), for inactives: top-dose activity change, negative = inhibition, hits mostly inhibitors; further: potency means the concentration at half of the fitted maximal effect; on the % scale 0 is the no-effect control and ±100 the full control effect
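Seed cells (1,000/well) for 4 h; treat with compound and infect with HCVcc-Cre, moi about 0.5. Incubate 44 h, then detect luciferase activity.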
Cycloheximide cs = counter-screen hit for Shiga toxin inhibitors, cycloheximide | cell reporter, cycloheximide protein synthesis inhibition counterscreen | max response, % | 300,000 tested, 12% active | AID 2314; in the data active means max response mostly above about 13%, no sharp cut-off; inactive means mostly below about 14%; further: read at 38.3 µM for the half of the compounds with a filed dose; 0% is about no effect
Active calls of the source: *; ? = inconclusive; . = no result given; [ ] = dose if it differs, or a comment. Hits are enriched below; roughly 21% of the tested compounds scored in any of these assays. Unless noted, the call rests on the fitted dose curve; in most records, active means well fitted curve in the direction sought with a large enough effect; inconclusive means small, poorly fitted or top-dose-only effect, or another doubt; inactive means no such curve, though single readings can be large; an effect the other way counts as inactive or inconclusive.

SMILES	Pf growth 96h	Shiga inhibitor	Pf growth 48h	AMA1 RON2 block	HCV inh	Cycloheximide cs
O=C(NC(=S)NCCCN1CCOCC1)c1cccc2ccccc12	6.6µM*	3	?	-15%	2%	4
O=c1c2c(nc3c(-c4ccc(Cl)cc4)c[nH]n13)CCCC2	5%	4	4.7µM*	2%	?	1
O=C(Cn1c(NCCCO)nc2ccccc21)c1ccc(F)cc1	?	-1	-2%	0%	14%	1
Cc1cc(=O)[nH]c(N/N=C/c2cc(C)n(-c3ccccc3)c2C)n1	?	95*	?	48%	?	34*
CC1(C)CNc2cc([N+](=O)[O-])ccc2S1	-29%	58*	?	-1%	-17%	39*
CN(C(=O)c1cncc(Br)c1)C1C2CC3CC(C2)CC1C3 (configuration not stated)	?	25	?	0%	21%	19*
O=C(NCc1ccccc1)C(c1ccccc1)N(Cc1ccc2c(c1)OCO2)C(=O)Cc1cccs1 (configuration not stated)	15%	17	?	-11%	?	3
O=C(NNC(=O)c1cccs1)c1ccc(Br)cc1	13%	40	53%	0%	-2%	18*
COc1ccc(-c2cc(C(=O)N3CCCc4ccccc43)no2)cc1OC	33%	-16	?	23%	?	18
CC(C)(C)C1CCc2c(sc(NC(=O)c3cc(C4CC4)on3)c2C#N)C1 (configuration not stated)	2%	21	.	16%	6%	-2
O=C(Nc1ccc([N+](=O)[O-])cc1)Nc1ccc([N+](=O)[O-])cc1	2.4µM*	.	2.7µM*	.	.	.
COc1ccc(CN2CCC(n3nccc3NC(=O)CCOc3ccccc3)CC2)cc1C	?	-12	54%	14%	?	0
O=C(O)CCCN1C(=O)C(=O)/C(=C(/O)c2ccc(Cl)cc2)C1c1ccccc1 (configuration not stated)	63%	28	44%	0%	16%	-3
CC(/C=C/c1ccco1)=N/NC(=O)OC(C)(C)C	2%	52	36%	28%	5%	23*
COc1cc(CNC2CCCCCCC2)cc(Cl)c1OC	?	2	?	5%	-7%	-4
Fc1ccccc1-c1nnc2ccc3ccccc3n12	?	.	8%	-9%	-8%	-4
COc1ccc(OC)c(C2=Nn3c(nnc3C3CCCCC3)SC2)c1	9.3µM*	-1	?	-8%	16µM*	-6
CCCCN(C(=O)c1ccccc1Cl)C(CC(C)C)c1nc2ccccc2[nH]1 (configuration not stated)	.	.	.	5%	.	.
NC(=O)C1CCN(C(=O)CCNS(=O)(=O)c2cc(Br)cnc2N)CC1	15%	-4	25%	-3%	7%	-2
CN(C)c1ccc(/C=C/C(=O)c2ccccc2O)cc1	0%	113	448%	14µM*	-26%	40*
O=C(Nc1ccc(OC(=O)c2ccccc2)c(-c2nc3ccccc3s2)c1)c1ccccc1	24%	12	33%	-5%	-30%	-2
C[N+](C)(C)CCN1C(=O)CSC1=O	67%	-5	-5%	-4%	21%	-3
CC1(C(=O)NS(=O)(=O)Cc2cccc(Cl)c2)CCN1C(=O)C1CCCCC1 (configuration not stated)	.	.	.	2%	.	.
Cn1nnc(NC(=S)NC(=O)c2ccco2)n1	-8%	7	27%	11%	19%	8
CCCCN(C)CCNC(=O)C1CCN(S(=O)(=O)c2cccc3nsnc23)CC1	38%	-13	-7%	6%	2%	-2
SMILES	Pf growth 96h	Shiga inhibitor	Pf growth 48h	AMA1 RON2 block	HCV inh	Cycloheximide cs
Cc1ccc(N2C(=O)C3CC(c4ccccc4)=C4C5C=CC(C6C(=O)N(c7ccc(C)cc7)C(=O)C56)C4C3C2=O)cc1 (configuration not stated)	?	-5	13µM*	-13%	4%	-3
Cc1[nH]c2ccccc2c1N=Nc1cccc(C(=O)O)c1	36%	108*	168%	-2%	1%	58*
S=c1[nH]c2ccccc2o1	3%	83*	16%	11%	18%	13*
C/C(=N\Nc1ccc([N+](=O)[O-])cc1)c1ccc(N)cc1	0%	68*	?	-26%	-20%	34*
CCOc1ccc(CNC(=O)CCCc2cn(C)c3ccccc23)cc1OC	?	-7	-27%	-2%	?	-6
O=C(c1cc(-c2ccccc2)on1)N1CCN(C(=O)c2ccco2)CC1	1%	38	33%	-1%	17%	19*
Cc1cc(OCCN2CCC(Cc3ccccc3)CC2)ccc1[N+](=O)[O-]	-2%	1	2%	-21%	-6%	-2
COc1ccc(-c2noc(Cc3ccc(Cl)cc3)n2)cc1OC	?	8	4%	-11%	?	6
CC1CCN(c2ccccc2NC(=O)c2ccc([N+](=O)[O-])o2)CC1	32%	-10	?	-4%	-26%	-4
Cc1ccccc1N=Cc1cccc(O)c1O	3%	7	?	-13%	9%	8
COc1ccc2c(c1)[C@@H]1[C@H](CO2)[C@H](c2ccccc2)[C@]2(C)C(=O)Nc3ccc(C)cc3C(=O)N12	?	.	13µM*	-27%	-6%	.
CS(=O)(=O)N1CCN(c2ccccc2NC(=O)c2ccc(Br)o2)CC1	37%	7	12%	21%	?	-5
CCOc1ccc2oc(C(=O)N(Cc3nnc(-c4ccccc4Cl)o3)C3CC3)c(C)c2c1	8.3µM*	.	12µM*	54%	?	.
O=C(NC1=NCCS1)c1ccc(-c2ccc(Cl)cc2)o1	?	77*	.	50%	?	56*
COc1cccc(OCCCN2CCCCC2)c1	-16%	-18	24%	3%	-12%	-3
COc1ccccc1N1CCN(S(=O)(=O)CCNC(=O)CC2CCCCC2)CC1	4%	.	-2%	1%	7%[8.37 µM]	.
Nc1c(Cl)ncnc1N/N=C/c1cccc(O)c1	2%	50*	51%	1%	11%	26*
CCC(C)NS(=O)(=O)c1ccc(S(=O)(=O)N2CCCC3(CCCCC3)C2)cc1 (configuration not stated)	.	-11	?	-8%	10µM*	-2
CCNc1nc(NCC)n2c(SC(C(=O)Nc3cc(Cl)cc(Cl)c3)c3ccccc3)nnc2n1 (configuration not stated)	10µM*	-3	12%	9%	?	5
OCc1cn(-c2ccccc2)nc1-c1ccco1	77%	25	.	-7%	-11%	16
